# Laboratory results reported in PubChem BioAssay AID686978 (National Center for Advancing Translational Sciences (NCATS), 2013).
# Hit rate of the full screen: of about 420,000 compounds, about 64,000 (15%) were called active. Another 27% or so got no clear call; they are omitted. Calls follow the shape of the dose curve; as a rule, active = well fitted inhibition curve with a large enough effect; inconclusive = small, poorly fitted or top-dose-only effect; inactive = flat fitted curve, though single readings scatter. These entries were drawn from the full list. Entries that show only a call come without a potency. Square brackets hold non-standard residues; d marks the D form. Peptide text beside a SMILES is read from it. * marks the point of attachment. ξ: configuration not given here. Cbz = O=C(OCc1ccccc1)*; ξL = CC(C)CC(N)C(=O)O; ξP = O=C(O)C1CCCN1
# Assay: qHTS for Inhibitors of human tyrosyl-DNA phosphodiesterase 1 (TDP1): qHTS in cells in absence of CPT; also: nearly all actives have a fitted effect of over 55% in size
# Conditions: DT40 Tdp1-/- hTDP1 cells, no CPT, ATP luminescence, 48 h; activity change, negative = growth inhibition: at 46.2 µM (top of the series)
# Procedure, shortened: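 Readout: luminescence from CellTiter-Glo after 30 min in the dark at RT. Cells: DT40 Tdp1-/- with stable hTDP1, 400/well. Exposure: compounds alone, ≥48 hr, 37 °C.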
# Potency is read from the fitted curve at half-maximal effect.
row,Compound,Potency
1,O=C(O)/C=C/c1cn(Cc2ccccc2)nc1-c1cccs1,inactive
2,Clc1ccc(Nc2ccc3ccccc3n2)cc1,inactive
3,O=C(NN1C(=O)C2CCCCC2C1=O)c1ccco1 (stereo not given),inactive
4,Cn1cnc(S(=O)(=O)Nc2ccc3c(c2)OCCO3)c1,inactive
5,CN(CCO)Cc1csc2ccc(Br)cc12,inactive
6,COc1cc(NS(=O)(=O)c2ccc(NC(=S)NC(=O)c3ccc(Br)cc3)cc2)ncn1,inactive
7,COCCNC(=O)CN1C(=O)CSc2ncccc21,inactive
8,Cc1ccc(S(=O)(=O)NCCC(=O)Nc2ccc(C)c(Cl)c2)cc1C,inactive
9,O=C1/C(=C/c2ccc3c(c2)OCO3)CCC/C1=C\c1ccc2c(c1)OCO2,inactive
10,Cc1cc(C)cc(NC(=S)NCCCN2CCOCC2)c1,inactive
11,COc1cccc(CNC(=O)CCN2C(=S)NC(C)(C)CC2C)c1 (stereo not given),inactive
12,COc1ccc(-c2nc3sc(CCNC(=O)C(C)(C)C)c(C)n3n2)cc1,23.1 µM (active)
13,COc1cc(NS(=O)(=O)c2ccc(NC(=O)c3ccc(S(=O)(=O)N4CCCCC4)cc3)cc2)ncn1,inactive
14,Cc1cc(C)cc(OCc2nnc(SCC(=O)OC3CCCCC3)o2)c1,inactive
15,S=C(NN=Cc1ccccn1)Nc1ccccn1,1.46 µM (active)
16,CCCn1nc(C(=O)NNC(=O)CCOc2ccccc2OCC)c2ccccc2c1=O,inactive
17,O=C(NNc1c2ccccc2nc2ccccc12)c1cc2ccccc2cc1O,18.4 µM (active)
18,C=C(C)c1cccc(C(C)(C)NC(=O)NCCN(CC)CC)c1,inactive
19,CCOC(=O)Cn1c(N)c(C(=O)OC)sc1=S,inactive
20,C[C@H]1CN([C@@H](C)CO)C(=O)CCCn2cc(nn2)CO[C@@H]1CN(C)S(=O)(=O)c1ccccc1C#N,inactive
21,CCOC(=O)CSc1nc(C)cc2c1C(=O)OC2,inactive
22,CCc1nnc(NC(=O)CCC(=O)N2CCN(c3cc(C)ccc3C)CC2)s1,inactive
23,Cn1c(=O)c2c(nc(Oc3ccc(C#N)cc3)n2Cc2ccc(Cl)cc2Cl)n(C)c1=O,inactive
24,CCc1ccc(-c2cc3c(=O)n(CC(=O)NCCCN4CCN(Cc5ccccc5)CC4)nc(C)n3n2)cc1,16.4 µM (active)
25,COc1cc(NC(=O)C2CCN(c3cnccn3)CC2)cc(OC)c1,inactive

row,Compound,Potency
1,CCOc1ccc(CCNC(=O)c2csc3c2CCCCC3)cc1,inactive
2,N#CC(Cc1cc2ccccc2n1S(=O)(=O)c1ccccc1)OCc1ccccc1 (stereo not given),inactive
3,O=C(Nc1ccc(S(=O)(=O)Nc2nccs2)cc1)c1cc(=O)[nH]c2ccccc12,inactive
4,COc1ccc(CN2CC(C(=O)NC3CCCCC3)CC2=O)cc1 (stereo not given),inactive
5,Cc1cc(C)nc(NC(=O)c2cccc([N+](=O)[O-])c2)c1,inactive
6,COCOCCn1cc(CN2CCS(=O)(=O)N(Cc3ccc(-c4ccc(OC)cc4)cc3)C(CC(C)C)C2=O)nn1 (stereo not given),10.3 µM (active)
7,CC1CN(C2CCCCC2)c2nc3c(c(=O)n(C)c(=O)n3C)n2C1 (stereo not given),inactive
8,CC(C)Nc1nnc(SCC(=O)c2c[nH]c3ccccc23)s1,inactive
9,Cc1ccc(S(=O)(=O)N2CCN(C)CC2)cc1,inactive
10,Cc1nc2c(c(C)nn2-c2ccccc2)c(C)c1C,inactive
11,CCCC(=O)NC(C)C(c1cccs1)N1CCN(c2ccccc2)CC1 (stereo not given),inactive
12,C/C(CC(=O)Nc1ccc(C)cc1C)=N\NC(=O)C(C)C,inactive
13,CSc1nccc(NC(=O)c2ccc(C(C)(C)C)cc2)n1,7.31 µM (active)
14,O=S(=O)(c1ccccc1)N(CC(O)CN1CCCCC1)c1ccccc1 (stereo not given),inactive
15,Cc1ccc(C(=O)N/C(=C\c2ccco2)C(=O)NC2CCS(=O)(=O)C2)cc1 (stereo not given),inactive
16,O=S(=O)(c1ccccc1)N1CCC2(CC1)CN(Cc1nccs1)C2,inactive
17,Cc1ccccc1N(C(=O)CNC(=O)c1cccs1)C(C(=O)NC1CCCC1)c1ccncc1 (stereo not given),inactive
18,COc1cc(C(=O)N(Cc2ccc(C(C)C)cc2)C2CCS(=O)(=O)C2)cc(OC)c1OC (stereo not given),inactive
19,CCOC(=O)c1c(C)oc2cc(Sc3ccccc3)c(O)c(O)c12,25.9 µM (active)
20,O=C1NC[C@@H](CCCCN2CCN(CCc3ccc(O)cc3)C(=O)C2=O)N(CC2CCCCC2)C1=O,inactive
21,O=C(c1ccc(CS(=O)Cc2ccccc2Cl)o1)N1CCN(c2ccccc2)CC1 (stereo not given),20.6 µM (active)
22,C=CCSc1nnc(NC(=O)c2ccc(NC(C)=O)cc2)s1,inactive
23,O=C(CSc1nc(-c2ccco2)cc(C(F)(F)F)n1)NCc1cccs1,inactive
24,COc1ccccc1C(=O)Nc1ccnn1C1CCN(C(=O)C(C)(C)C)CC1,inactive
25,Cc1ccc(S(=O)(=O)NC(=O)Nc2nc(-c3ccc(F)c(F)c3)cs2)cc1,inactive

row,Compound,Potency
1,c1ccc(Nc2nc(N3CCOCC3)c3ccccc3n2)cc1,16.4 µM (active)
2,CC(=O)Nc1ccc(NC(=O)[C@@H](NC(=O)c2cccc(C)c2)C(C)C)cc1,inactive
3,O=C(Nc1cccc([N+](=O)[O-])c1)Nn1cnnc1,inactive
4,c1csc(-c2nc(-c3ccncc3)no2)c1,inactive
5,Cc1ccnc(NC(=O)CCNS(=O)(=O)c2ccc(C)c(C)c2)c1,inactive
6,CN1CCCN(S(=O)(=O)c2ccc3c(c2)OCCO3)CC1,inactive
7,COc1ccc(NC(=O)CSc2nc(SC)ns2)c(OC)c1,inactive
8,CN(C)c1ccc(N/C=C/C(=O)C(F)(F)F)cc1,inactive
9,CCCCC(=O)NC(c1ccc(OC)c(OC)c1)c1ccc2cccnc2c1O (stereo not given),3.26 µM (active)
10,CCCC(O)(c1ccc(OC)cc1)C(CN(C)C)c1ccccc1 (stereo not given),inactive
11,Cc1ccsc1C1C(C#N)=C(N)OC2=C1C(=O)CC(C)C2 (stereo not given),inactive
12,COc1ccc(OC)c(C(c2nnnn2C(C)(C)C)N2CCc3ccccc3C2)c1 (stereo not given),13 µM (active)
13,Cc1cc(/C=C2/SC(=O)N(CC(=O)N3CCCC3)C2=O)ccc1N1CCOCC1,23.1 µM (active)
14,COc1ccc(/C(C)=N/N2CCOCC2)c(O)c1,inactive
15,CCOCCCNC(=O)c1cn(CC(C)C)c(=O)c2c1c1ccccc1n2C,inactive
16,CC(C)(C)N1C(=O)c2c(C(=O)OCc3ccccc3)[nH]c(-c3ccccc3)c2C1=O,inactive
17,COc1ccc(/C=N/NC(=O)c2ccccc2)cc1OS(=O)(=O)c1ccccc1,13 µM (active)
18,Cc1ccc2nc(/C(C#N)=C\c3ccc(OC(=O)c4cccs4)cc3)[nH]c2c1,6.51 µM (active)
19,Cc1cc(C(=O)CSc2nc(N)cc(=O)[nH]2)c(C)n1-c1cccc(F)c1,4.61 µM (active)
20,O=C(CNC(=O)c1ccccc1Br)NCCSc1ccc(Br)cc1,18.4 µM (active)
21,CCCNC(=O)C1(C)CCCN(Cc2cccc(C(F)(F)F)c2)C1 (stereo not given),25.9 µM (active)
22,CC1CCCCN1S(=O)(=O)c1ccc(C(=O)Nc2nnc(-c3cccs3)o2)cc1 (stereo not given),5.8 µM (active)
23,CC1CCN(CCCNC(=O)CN2C(=O)CSc3ccc(S(=O)(=O)N4CCCCC4)cc32)CC1,inactive
24,C=CC[C@H](CC(=O)NCCO)C(=O)N[C@@H](COC(=O)[C@@H](CC=C)Cc1ccc(F)cc1)Cc1c[nH]c2ccccc12,23.1 µM (active)
25,COc1cc2ccccc2cc1C(=O)Nc1ccncc1,inactive

row,Compound,Potency
1,Cc1cc(-c2n[nH]c(=S)n2/N=C/C(Br)=C/c2ccccc2)n[nH]1,2.06 µM (active)
2,Cc1ccc(N2CC(C(=O)NCCS(=O)(=O)N3CCN(c4ccccc4)CC3)CC2=O)cc1 (stereo not given),inactive
3,CC1(C)C2CC=C(/C=N/NC(=O)C3CC3)C1C2 (stereo not given),inactive
4,CC(C)CC(=O)N1CCN(Cc2ccccc2Br)CC1,inactive
5,COC(=O)[C@H]1[C@H]2C[C@H]3c4[nH]c5ccccc5c4CCN3C[C@@H]2CC[C@@H]1O,inactive
6,CS(=O)(=O)N1CCN=C1SCc1ccc(F)cc1,inactive
7,COc1ccc(C(=O)c2c(C)oc3cc([N+](=O)[O-])c(O)c([N+](=O)[O-])c23)cc1,inactive
8,CC(C)OC(=O)c1cc(NC(=O)C2C3CCC(O3)C2C(=O)O)cc(C(=O)OC(C)C)c1 (stereo not given),inactive
9,Cc1ccc(-c2nnc(CN3CCN(C)CC3)o2)cc1,inactive
10,CC(C)CC(NC(=O)C1CCCN1C(=O)[C@@H](C)NC(=O)OCc1ccccc1)C(=O)NCC(N)=O (stereo not given in full) (Cbz-[dA][ξP][ξL]G-NH2),inactive
11,Cc1cc(C)cc(NC(=O)CSc2nc3nccnc3c(=O)n2CCc2c[nH]c3ccccc23)c1,7.31 µM (active)
12,CC(Oc1ccccc1[N+](=O)[O-])C(=O)N/N=C/c1ccoc1 (stereo not given),inactive
13,O=S(=O)(c1cccc(-c2nnc3n2CCCCC3)c1)N1CCOCC1,inactive
14,OC(COCc1ccco1)CN1CCN(c2ccccc2)CC1 (stereo not given),inactive
15,O=C(CCCN1C(=O)c2ccccc2C1=O)Oc1ccc(Cl)cc1,inactive
16,Cc1ccc(C(=O)N2CCN(C(=O)N3CCOCC3)CC2)cc1,inactive
17,COc1ccc(C(C)C)cc1S(=O)(=O)Nc1ncn[nH]1,inactive
18,COc1ccc(-c2nc3cnc(N(C)C)nc3n(Cc3cccs3)c2=O)cc1,inactive
19,CC(C)c1nnc(NC(=O)C2CC(=O)N(CCc3ccc(F)cc3)C2)s1 (stereo not given),inactive
20,Cc1ccc(-c2noc(CSc3nnnn3-c3ccccc3)n2)cc1,inactive
21,CCN(CC)S(=O)(=O)c1ccc(NC(=O)c2cnc(C)cn2)cc1,inactive
22,Cc1ccc(-c2c3c(=O)n(C)c(=O)n(C)c3cn2-n2cnnc2)cc1,20.6 µM (active)
23,CCOC(=O)c1c(NC(=O)NC(C)(C)C)sc2c1CCN(C)C2,inactive
24,COc1ccc(NC(=O)CC2C(=O)OCC3CCCCN32)cc1Cl (stereo not given),inactive
25,O=C(O)Cc1csc(NC(=O)CSc2nnnn2-c2ccc(O)cc2)n1,inactive
